Test results: PubChem BioAssay (EPA / NIEHS)
Values joined by “and” are separate entries in the source; they are usually repeats but may differ in a detail not shown here. Identical values can stand only once. Results filed as inconclusive are left out. A structure can be active in one record and inactive in another. Active and inactive are the calls of the source. Rule for the calls, unless noted: active = hit-call score of the fitted dose curve at least 0.9, where 1 is the maximum; inactive = score below 0.9.

What was measured:
[1] = molecular target: human Retinoic Acid Receptor gamma (RARg), RARG (gene 5916) (UniProt P13631); assay: ATG_RARg_TRANS: Attagene TRANS-FACTORIAL HepG2 Assay for human Retinoic Acid Receptor gamma (RARg) (AID 2283009; active = hit-call score of the fitted dose curve at least 0.9, where 1 is the maximum;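 for AC50: AC50 is for reporter induction above DMSO meaning RARg activation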)
Outline: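 HepG2, RARg-GAL4 TRANS system, 24 h exposure; reporter mRNA by RT-PCR + CE fluorescence; increase over DMSO.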

[2] = molecular target: Aryl hydrocarbon receptor (Homo sapiens) (UniProt P35869); assay: ATG_Ahr_CIS: Attagene CIS-FACTORIAL HepG2 Assay for human Aryl Hydrocarbon Receptor (Ahr) (AID 2282930); details: HepG2 AhR cis-factorial reporter transcription; actives raise or lower the signal
Outline: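 HepG2, transient MRTU (cis) transfection, 24 h exposure. RNA → cDNA → PCR → 6-FAM primer extension → HpaI 2 h 37 C → CE. Fit: bidirectional, DMSO baseline.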

[3] = BSK_BT_PBMCCytotoxicity: PBMC Cytotoxicity Assessment in the BioMAP Diversity Plus: BT Assay (AID 2284225); details: primary human B cells with PBMC;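 note: PBMC viability measured by Alamar Blue dye reduction fluorescence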
Outline: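 75,000 cells/well; cpd 1 h → SEB + TSST-1 (20 ng/mL final each) → 90 h → Alamar Blue 6 h → fluor. 546/580 nm. DMSO = neg. control/baseline.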

[4] = read-out: Secreted IgG (sIgG), gene 3500; assay: BSK_BT_sIgG: BioMAP Diversity Plus: BT Assay for Secreted IgG (sIgG) Biomarker Activity (AID 2284226); details: primary human B cells with PBMC
Outline: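 Secreted IgG from a human primary B cell–PBMC co-culture was measured by ELISA 24 hours after dosing, with DMSO defining baseline activity.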

[5] = BSK_BT_Bcell_Proliferation: Viability Assessment in the BioMAP Diversity Plus: BT Assay for B cell Proliferation (AID 2284227); details: primary human B cells with PBMC
Outline: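 Human B cells co-cultured with PBMC were dosed with test chemicals and relative cell number was quantified by SRB staining at 72 h. Cells were fixed in 10% TCA, stained with 0.1% SRB and read at 560 nm. Activity was fitted in the positive direction against DMSO.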

[6] = read-out: Interleukin 17A (IL17A), IL17A (gene 3605); assay: BSK_BT_xIL17A: BioMAP Diversity Plus: BT Assay for Interleukin 17A (IL17A) Biomarker Activity (AID 2284229); details: primary human B cells with PBMC
Outline: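 Co-culture of human B cells and PBMC, dosed for 24 h in 96-well format. Secreted IL-17A measured with Luminex xMAP; gain-direction fitting against DMSO as baseline.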

[7] = read-out: Tumor necrosis factor (Homo sapiens) (UniProt P01375); assay: BSK_BT_xTNFa: BioMAP Diversity Plus: BT Assay for Tumor necrosis factor alpha (TNF-alpha) Biomarker Activity (AID 2284230); details: primary human B cells with PBMC
Outline: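 B cells with PBMC in co-culture, dosed and sampled at 24 h; secreted TNF-alpha measured by Luminex xMAP bead assay. Activity fitted in the gain direction against DMSO as negative control and baseline.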

[8] = read-out: Vascular cell adhesion molecule 1 (VCAM1), VCAM1 (gene 7412); assay: BSK_MyoF_VCAM1: BioMAP Diversity Plus: MyoF Assay for Vascular cell adhesion molecule 1 (VCAM1) Biomarker Activity (AID 2284231); details: primary human lung fibroblasts
Outline: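 Primary human lung fibroblasts (BioMAP MyoF system) dosed with chemical, VCAM-1 measured by ELISA 24 hours later. Fitted in the positive direction against DMSO; parallel SRB staining assessed cytotoxicity.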

[9] = read-out: Collagen I, COL1A1 (gene 1277); assay: BSK_MyoF_CollagenI: BioMAP Diversity Plus: MyoF Assay for Collagen I Biomarker Activity (AID 2284238); details: primary human lung fibroblasts
Outline: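 Primary human lung fibroblasts (MyoF system) treated 24 h; Collagen I quantified by ELISA and fitted in positive direction against DMSO. Parallel SRB total-protein staining assessed overt cytotoxicity.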

[10] = read-out: Collagen III, COL3A1 (gene 1281); assay: BSK_MyoF_CollagenIII: BioMAP Diversity Plus: MyoF Assay for Collagen III Biomarker Activity (AID 2284239); details: primary human lung fibroblasts
Outline: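 Primary human lung fibroblasts (BioMAP MyoF system) exposed 24 h. Collagen III measured by ELISA; positive-direction fit relative to DMSO.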

[11] = read-out: Interleukin 2 (IL2), IL2 (gene 3558); assay: BSK_BT_xIL2: BioMAP Diversity Plus: BT Assay for Interleukin 2 (IL2) Biomarker Activity (AID 2284245); details: primary human B cells with PBMC
Outline: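 Secreted interleukin-2 from human B cell/PBMC co-cultures, measured 24 h post-dosing by Luminex multiplex immunoassay. Upward-direction curve fitting against DMSO baseline.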

[12] = read-out: Basic fibroblast growth factor (bFGF), FGF2 (gene 2247); assay: BSK_MyoF_bFGF: BioMAP Diversity Plus: MyoF Assay for Basic fibroblast growth factor (bFGF) Biomarker Activity (AID 2284246); details: primary human lung fibroblasts
Outline: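 In this multiplexed cell system, lung fibroblasts (human primary) receive test chemical for 24 h before ELISA detection of bFGF; DMSO defines baseline and the analysis direction is positive.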

[13] = read-out: Collagen IV, COL4A1 (gene 1282); assay: BSK_MyoF_CollagenIV: BioMAP Diversity Plus: MyoF Assay for Collagen IV Biomarker Activity (AID 2284247); details: primary human lung fibroblasts
Outline: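 Activity is scored as a signal increase over DMSO in an ELISA for Collagen IV, measured on human lung fibroblasts at 24 h after chemical treatment. Cytotoxicity is checked in parallel cultures by sulforhodamine B total-protein staining.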

[14] = read-out: TIMP metallopeptidase inhibitor 1 (TIMP1), TIMP1 (gene 7076); assay: BSK_MyoF_TIMP1: BioMAP Diversity Plus: MyoF Assay for TIMP metallopeptidase inhibitor 1 (TIMP1) Biomarker Activity (AID 2284269); details: primary human lung fibroblasts
Outline: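 ELISA quantified TIMP-1 levels after 24 h dosing of primary human lung fibroblasts, with DMSO as baseline. Parallel SRB total protein staining (0.1% SRB after TCA fixation, 560 nm) flagged overt cytotoxicity.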

[15] = molecular target: Peroxisome proliferator-activated receptor gamma (Homo sapiens) (UniProt P37231); assay: OT_PPARg_PPARgSRC1_1440: Odyssey Thera (OT) 24-hour Protein-Complementation Assay for Peroxisome Proliferator-activated Receptor Gamma/ SRC-1 Co-activator (AID 2283388; active = hit-call score of the fitted dose curve at least 0.9, where 1 is the maximum)
Outline: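 HEK293T transiently transfected with PPARg/SRC-1 split-Venus YFP fusions 48 h before dosing, then treated 24 h at 37C. Fixed cells imaged; nuclear/cytoplasmic 488 nm fluorescence ratio, gain of signal versus DMSO.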

SERPINA7 (gene 6906) = assay: CCTE_GLTED_hTBG: CCTE's human Thyroxine-binding Globulin (TBG) Inhibition Assay, Great Lakes Toxicology and Ecology Division (GLTED) Lab (AID 2284343; active = hit-call score of the fitted dose curve at least 0.9, where 1 is the maximum;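 note: active chemicals lower fluorescence versus DMSO baseline by displacing probe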)
Outline: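 Measures how far test chemicals displace ANSA bound to purified human TBG. The read-out is fluorescence at 380 nm excitation and 475 nm emission, taken after 2 h of incubation.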

[16] = tested on: Thyroperoxidase (TPO), gene 54314; assay: CCTE_Simmons_AUR_rTPO: CCTE's Amplex UltraRed Assay for Thyroperoxidase (TPO) Inhibition, Simmons Lab (AID 2283662; active = hit-call score of the fitted dose curve at least 0.9, where 1 is the maximum;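 for AC50: potency for loss of signal meaning inhibition of peroxidase activity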)
Outline: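 Rat thyroid microsomes (5 ug protein) with 25 uM Amplex UltraRed and 300 uM H2O2 in 200 mM phosphate buffer, 30 min at 37C in dark; fluorescence 544/590 nm. Eight concentrations, 5 nM–87.5 uM final, 0.5% DMSO, triplicate biological replicates.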

[17] = CCTE_Simmons_CellTiterGLO_HEK293T: Viability Assessment in CCTE's Assays for Thyroperoxidase (TPO) Inhibition, Simmons Lab (AID 2283665; active = hit-call score of the fitted dose curve at least 0.9, where 1 is the maximum;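 for AC50: cells exposed to compound for 24 h before readout; actives reduce ATP signal below DMSO vehicle meaning cytotoxicity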)
Outline: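 Cytotoxicity counter-screen: human HEK293T cells in low-serum (1% FBS) medium receive test chemical, 5 nM to 87.5 uM final, for 24 h; ATP is quantified by luciferase luminescence.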

[18] = molecular target: Luciferin 4-monooxygenase (Photinus pyralis) (UniProt P08659); assay: CCTE_Simmons_QuantiLum_inhib_2: CCTE's Firefly Luciferase Inhibition Assay, Simmons Lab (AID 2283767; active = hit-call score of the fitted dose curve at least 0.9, where 1 is the maximum)
Outline: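 Counter-screen for nonspecific enzyme inhibition: purified firefly luciferase incubated 30 min at 37C with chemicals up to 87.5 uM final, then luminescence measured after luciferin/dATP injection; activity fitted against DMSO baseline.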

[19] = CCTE_Deisenroth_AIME_384WELL_CTox_Inactive: Cytotoxicity Assessment (CTOX) in CCTE's 384-well Estrogen Receptor Transactivation Assay without AIME metabolic competence (metabolism negative), Deisenroth Lab (AID 2284039; active = hit-call score of the fitted dose curve at least 0.9, where 1 is the maximum;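 note: cell viability via live-cell protease substrate cleaved to fluorescent probe; cells exposed 24 h to medium preincubated 2 h with alginate-water beads without S9; loss of fluorescence signal means loss of viability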)
Outline: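 VM7Luc4E2 cells, metabolism-negative arm: test chemicals (0.002–200 uM, 10 points) pre-incubated 2 h with alginate-water microspheres, then medium transferred to cells for 24 h. Viability read as protease-substrate cleavage to fluorescent probe; loss-of-signal, bidirectional fitting.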

Measured: AC50

Chain of Luciferin 4-monooxygenase (Photinus pyralis) (P08659 whole entry, looked up): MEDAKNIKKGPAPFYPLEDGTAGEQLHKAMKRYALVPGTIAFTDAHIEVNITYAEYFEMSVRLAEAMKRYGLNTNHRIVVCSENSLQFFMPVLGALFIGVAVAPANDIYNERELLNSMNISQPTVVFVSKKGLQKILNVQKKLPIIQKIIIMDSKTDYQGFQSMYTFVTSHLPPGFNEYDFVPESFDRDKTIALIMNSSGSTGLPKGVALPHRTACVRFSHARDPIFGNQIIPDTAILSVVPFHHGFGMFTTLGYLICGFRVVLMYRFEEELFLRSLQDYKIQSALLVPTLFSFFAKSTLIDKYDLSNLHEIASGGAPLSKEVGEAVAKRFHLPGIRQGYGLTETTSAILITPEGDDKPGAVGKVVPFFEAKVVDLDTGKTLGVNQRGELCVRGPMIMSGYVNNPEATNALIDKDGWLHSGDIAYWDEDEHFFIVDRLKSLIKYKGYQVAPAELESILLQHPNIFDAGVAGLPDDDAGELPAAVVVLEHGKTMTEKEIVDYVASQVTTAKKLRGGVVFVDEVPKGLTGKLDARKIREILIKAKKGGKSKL
Chain of Aryl hydrocarbon receptor (Homo sapiens) (P35869 whole entry, looked up): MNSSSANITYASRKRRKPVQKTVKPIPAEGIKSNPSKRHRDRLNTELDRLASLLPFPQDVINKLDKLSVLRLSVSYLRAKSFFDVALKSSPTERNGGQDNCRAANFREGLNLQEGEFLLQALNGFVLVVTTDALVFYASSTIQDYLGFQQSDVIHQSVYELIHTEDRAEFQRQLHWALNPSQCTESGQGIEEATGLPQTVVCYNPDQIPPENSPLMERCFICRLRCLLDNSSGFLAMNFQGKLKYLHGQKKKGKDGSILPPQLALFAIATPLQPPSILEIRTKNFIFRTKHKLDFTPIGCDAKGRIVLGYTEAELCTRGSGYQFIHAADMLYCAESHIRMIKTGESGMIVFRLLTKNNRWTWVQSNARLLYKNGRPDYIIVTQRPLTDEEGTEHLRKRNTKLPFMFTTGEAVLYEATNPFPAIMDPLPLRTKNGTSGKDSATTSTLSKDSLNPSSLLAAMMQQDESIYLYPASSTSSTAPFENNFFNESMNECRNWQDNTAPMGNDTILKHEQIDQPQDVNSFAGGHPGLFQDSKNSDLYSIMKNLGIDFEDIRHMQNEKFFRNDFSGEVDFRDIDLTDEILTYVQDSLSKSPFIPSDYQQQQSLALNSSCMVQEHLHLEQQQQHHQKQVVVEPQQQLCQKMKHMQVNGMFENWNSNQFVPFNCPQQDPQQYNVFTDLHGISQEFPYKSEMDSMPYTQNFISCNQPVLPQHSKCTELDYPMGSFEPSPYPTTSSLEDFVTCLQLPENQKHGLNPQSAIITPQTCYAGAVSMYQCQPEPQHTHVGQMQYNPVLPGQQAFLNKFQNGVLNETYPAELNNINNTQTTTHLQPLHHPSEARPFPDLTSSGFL
Chain of human Retinoic Acid Receptor gamma (RARg), RARG (gene 5916) (P13631 whole entry, looked up, the tested form may be a part): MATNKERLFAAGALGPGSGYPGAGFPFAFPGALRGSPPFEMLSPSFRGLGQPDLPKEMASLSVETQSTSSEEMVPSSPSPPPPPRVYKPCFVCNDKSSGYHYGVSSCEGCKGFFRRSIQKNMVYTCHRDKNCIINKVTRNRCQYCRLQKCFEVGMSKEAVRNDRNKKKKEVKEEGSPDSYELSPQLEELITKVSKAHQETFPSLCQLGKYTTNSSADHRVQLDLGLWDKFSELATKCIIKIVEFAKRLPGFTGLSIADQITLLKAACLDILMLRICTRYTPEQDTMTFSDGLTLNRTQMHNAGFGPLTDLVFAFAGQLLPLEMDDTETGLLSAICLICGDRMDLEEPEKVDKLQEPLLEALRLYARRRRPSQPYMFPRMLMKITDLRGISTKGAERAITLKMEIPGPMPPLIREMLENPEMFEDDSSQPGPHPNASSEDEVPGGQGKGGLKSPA
Chain of Tumor necrosis factor (Homo sapiens) (P01375 whole entry, looked up): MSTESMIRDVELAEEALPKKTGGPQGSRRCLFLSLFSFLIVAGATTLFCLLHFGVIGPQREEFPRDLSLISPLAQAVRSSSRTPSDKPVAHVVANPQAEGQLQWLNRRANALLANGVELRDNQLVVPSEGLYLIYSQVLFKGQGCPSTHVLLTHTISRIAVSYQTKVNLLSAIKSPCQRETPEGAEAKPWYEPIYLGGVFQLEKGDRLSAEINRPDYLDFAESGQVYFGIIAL
Chain of Peroxisome proliferator-activated receptor gamma (Homo sapiens) (P37231 whole entry, looked up, the tested form may be a part): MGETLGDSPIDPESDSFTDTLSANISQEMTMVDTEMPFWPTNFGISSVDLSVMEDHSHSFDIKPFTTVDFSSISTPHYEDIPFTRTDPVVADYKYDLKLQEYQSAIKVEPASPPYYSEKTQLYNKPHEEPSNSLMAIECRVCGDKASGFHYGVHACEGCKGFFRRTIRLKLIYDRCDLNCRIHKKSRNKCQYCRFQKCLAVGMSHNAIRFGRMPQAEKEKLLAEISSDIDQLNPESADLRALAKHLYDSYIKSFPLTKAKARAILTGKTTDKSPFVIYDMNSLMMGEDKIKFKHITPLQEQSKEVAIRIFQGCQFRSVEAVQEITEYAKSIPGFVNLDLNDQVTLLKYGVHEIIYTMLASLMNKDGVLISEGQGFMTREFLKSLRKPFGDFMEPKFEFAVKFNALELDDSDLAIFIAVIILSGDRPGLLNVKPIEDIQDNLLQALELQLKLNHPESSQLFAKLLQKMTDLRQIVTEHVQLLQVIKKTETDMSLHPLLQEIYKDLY

C=CCOC(=O)C(=C)C
inactive: [1]

O=C(O)c1cc(Cl)cc(Cl)c1O
active: [2] 79 µM

CC1=C(CC(=O)O)c2cc(F)ccc2/C1=C\c1ccc(S(C)=O)cc1 (stereo not drawn)
active: [2] 3.48 µM

CCCCCCCCCC/C=C/C1CC(=O)OC1=O (stereo not drawn)
inactive: [3] | [4] | [5] | [6] | [7] | [8] | [9] | [10] | [11] | [12] | [13] | [14]

CC[N+](CC)(CC(=O)Nc1c(C)cccc1C)Cc1ccccc1
inactive: [15] | [3] | [4] | [5] | [6] | [7] | [8] | [9] | [10] | [11] | [12] | [13] | [14]

OC(C(F)(F)F)(C(F)(F)F)C(O)(C(F)(F)F)C(F)(F)F
active: [3] 55.4 µM and 36.9 µM | [4] 9.13 µM and 9.49 µM | [5] 37 µM and 28.2 µM | [6] 31 µM and 24 µM | [7] 41.9 µM and 40.2 µM | [8] 45.7 µM and 41.7 µM | [9] 46.2 µM and 45.7 µM | [10] 41 µM and 39.5 µM | [11] 46 µM and 48.1 µM | [13] 13.6 µM and 13.9 µM | [14] 45.6 µM
inactive: [12] | [14]

O=C(Oc1ccccc1)c1ccccc1
inactive: [1] | [15]
active: SERPINA7 (gene 6906) 8.47 µM

O=C(C1CCCCC1)N1CC(=O)N2CCc3ccccc3C2C1 (stereo not drawn)
active: [2] 27.8 µM
inactive: [1]

CCOC(=O)c1ccccc1
inactive: [15]

COc1ccc(C(=O)c2ccccc2O)c(O)c1
inactive: [16] | [18]
active: [17] 81.7 µM

CC(=O)OC(C)(C)Cc1ccccc1
inactive: [19]

CCCCC(CC)COC(=O)C=Cc1ccc(OC)cc1 (stereo not drawn)
inactive: [16] | [17] | [18]

CCCCC(CC)COC(=O)CS (stereo not drawn)
inactive: [17] | [18]
active: [16] 25.6 µM

O=C1NC(=O)C2CC=CCC12 (stereo not drawn)
inactive: [1]

CCCCCCCCCCCCCCCCCC[N+](C)(C)C
active: [1] 34.4 µM | [3] 4.37 µM | [4] 706 nM | [5] 2.66 µM | [6] 1.36 µM | [7] 2.62 µM | [8] 3.33 µM | [9] 1.35 µM | [10] 2.73 µM | [11] 1.81 µM | [12] 3.73 µM | [13] 3.72 µM | [14] 8.13 µM

COc1ccc2ccccc2c1
inactive: [2]

CCCCCCCCCCCCCC
inactive: [2]
